Potency and outcome data for 6 compounds are collected here from PubChem BioAssay (Tox21).

Structures are written as SMILES. Several values for one entry are separate records, joined by “and”; a condition that tells them apart may be missing. Identical values can stand only once. Results filed as inconclusive are left out. Where a structure was tested more than once in an assay, its records may differ in their call. Activity calls are given as the source filed them. Unless noted, calls follow the shape of the dose curve; as a rule, active = well fitted curve in the direction sought with a large enough effect in the repeat runs; inconclusive = weak or mixed curves; inactive = no such curve, though single readings can be large; an effect the other way counts as inactive or inconclusive.

A short description of assay [1]: qHTS assay to identify small molecule antagonists of the sonic hedgehog signaling (Shh) pathway (AID 1259369; calls by dose curve; also: nearly all actives have a fitted effect of over 45% in size; also: potency is read from the fitted curve at half-maximal effect). An outline of the steps:
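Gli1 transcriptional reporter (firefly Luc) in NIH/3T3 background, conditioned-medium activated. 24hr exposure, luminescence endpoint.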

Assay [2] is described as follows: qHTS assay to identify small molecule agonists of the androgen receptor (AR) signaling pathway in the presence of an antagonist - cell viability counter screen (AID 1259379).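 Also: MDA-kb2 human breast cancer cells carrying an MMTV luciferase reporter; series mostly up to about 92 µM; nearly all actives have a fitted effect of over 25% in size.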 In a few lines:
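Counter screen for cell viability run in parallel with the AR agonist-mode luciferase assay. MDA-kb2 cells were co-treated with nilutamide (3.0uM final) and compounds, then incubated 16 hr at 37C, and CellTiter-Fluor fluorescence was measured.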
In general terms: qHTS replaces the single test concentration by a dilution series.

The nature of assay [3]: qHTS assay to identify small molecule agonists of the estrogen receptor beta (ER-beta) signaling pathway - cell viability counter screen (AID 1259380). Also: nearly all actives have a fitted effect of over 30% in size. Also: potency is read from the fitted curve at half-maximal effect. An outline of the steps:
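In this qHTS counter screen, HEK293T cells carrying an ER-beta/UAS beta-lactamase reporter, grown in 2% charcoal-stripped FBS, received compound for 16 hr; ATP-based CellTiter-Glo luminescence was then read after 30 min at room temperature.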

Assay [4] can be described thus: qHTS assay to identify small molecule antagonists of the estrogen receptor beta (ER-beta) signaling pathway - cell viability counter screen (AID 1259382). Also: nearly all actives have a fitted effect of over 55% in size. Also: potency is read from the fitted curve at half-maximal effect. An outline of the steps: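 HEK293T ER-beta-UAS-bla, 2% charcoal-stripped FBS; compounds + 1nM E2 16 hr 37C; CellTiter-Glo luminescence, 30 min RT.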
The target in assay [5] is Estrogen receptor (Homo sapiens) (UniProt P03372). The assay is described as follows: qHTS assay to identify small molecule agonists of the estrogen receptor alpha (ER-alpha) signaling pathway in the presence of an antagonist (AID 1259383; calls by dose curve; also: top concentration of the series differs between compounds; nearly all actives have a fitted effect of over 15% in size). An outline of the steps:
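ER-alpha agonism measured under antagonist challenge: 10.0nM ICI-182,780 (final) plus compound, 15 concentrations, 22hr, VM7Luc4E2 ERE-luciferase cells. Read by luminescence.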

Assay [6] deals with Thyrotropin receptor (Homo sapiens) (UniProt P16473). Put plainly: qHTS assay to identify small molecule antagonists of the thyroid stimulating hormone receptor (TSHR) signaling pathway (AID 1259385; calls by dose curve; also: nearly all actives have a fitted effect of over 20% in size). In a few lines: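 Antagonist mode: compound-treated TSHR-expressing HEK293 cells were stimulated with 1.5 ng/mL TSH (final) in presence of Ro20-1724 for 30 min at RT. HTRF cAMP detection after 1 h; each compound tested at 15 concentrations, triplicate.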
Sequence of Thyrotropin receptor (Homo sapiens) (P16473 whole entry, looked up): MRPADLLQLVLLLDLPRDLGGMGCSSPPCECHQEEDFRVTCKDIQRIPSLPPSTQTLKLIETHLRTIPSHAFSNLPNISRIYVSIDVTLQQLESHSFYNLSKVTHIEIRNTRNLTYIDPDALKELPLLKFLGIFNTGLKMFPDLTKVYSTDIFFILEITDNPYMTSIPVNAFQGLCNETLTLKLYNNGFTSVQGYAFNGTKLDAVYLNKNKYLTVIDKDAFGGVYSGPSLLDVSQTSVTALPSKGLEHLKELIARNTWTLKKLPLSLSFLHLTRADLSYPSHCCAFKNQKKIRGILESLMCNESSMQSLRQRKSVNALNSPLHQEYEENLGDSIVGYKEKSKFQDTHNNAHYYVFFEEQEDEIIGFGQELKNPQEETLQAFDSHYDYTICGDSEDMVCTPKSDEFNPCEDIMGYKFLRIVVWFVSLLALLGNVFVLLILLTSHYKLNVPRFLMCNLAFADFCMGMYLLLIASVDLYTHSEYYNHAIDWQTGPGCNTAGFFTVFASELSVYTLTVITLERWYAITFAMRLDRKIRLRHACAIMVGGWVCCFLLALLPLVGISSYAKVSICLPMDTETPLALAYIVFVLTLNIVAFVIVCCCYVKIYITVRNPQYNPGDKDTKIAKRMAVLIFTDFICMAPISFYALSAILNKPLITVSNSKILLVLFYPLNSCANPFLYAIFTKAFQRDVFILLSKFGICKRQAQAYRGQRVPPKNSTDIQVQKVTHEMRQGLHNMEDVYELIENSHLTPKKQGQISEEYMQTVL

Assay [7] in a line: qHTS assay to identify small molecule agonists of the estrogen receptor alpha (ER-alpha) signaling pathway in the presence of an antagonist - cell viability counter screen (AID 1259386).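 Also: series mostly up to about 92 µM; cells exposed to compounds for 22 h at 37 °C before the viability read; nearly all actives have a fitted effect of over 30% in size.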 In a few lines:
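Steps: 5-day stripped-FBS culture; seed and incubate 24hr; add ICI-182,780 (10.0nM final); pin 15-point compound titration; incubate 22hr at 37C; add CellTiter-Fluor at 21hr; read fluorescence.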

The target in assay [8] is Progesterone receptor (Homo sapiens) (UniProt P06401). Put plainly: qHTS assay to identify small molecule agonists of the progesterone receptor (PR) signaling pathway (AID 1346784; calls by dose curve; also: nearly all actives have a fitted effect of over 30% in size). In a few lines: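 Seed PR-UAS-bla HEK 293T cells (2% charcoal-stripped FBS), incubate 6 hr at 37C; add compounds in DMSO, 16 hr at 37C; add LiveBLAzer B/G substrate, 2 hr RT; read fluorescence intensity.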
Sequence of Progesterone receptor (Homo sapiens) (P06401 whole entry, looked up): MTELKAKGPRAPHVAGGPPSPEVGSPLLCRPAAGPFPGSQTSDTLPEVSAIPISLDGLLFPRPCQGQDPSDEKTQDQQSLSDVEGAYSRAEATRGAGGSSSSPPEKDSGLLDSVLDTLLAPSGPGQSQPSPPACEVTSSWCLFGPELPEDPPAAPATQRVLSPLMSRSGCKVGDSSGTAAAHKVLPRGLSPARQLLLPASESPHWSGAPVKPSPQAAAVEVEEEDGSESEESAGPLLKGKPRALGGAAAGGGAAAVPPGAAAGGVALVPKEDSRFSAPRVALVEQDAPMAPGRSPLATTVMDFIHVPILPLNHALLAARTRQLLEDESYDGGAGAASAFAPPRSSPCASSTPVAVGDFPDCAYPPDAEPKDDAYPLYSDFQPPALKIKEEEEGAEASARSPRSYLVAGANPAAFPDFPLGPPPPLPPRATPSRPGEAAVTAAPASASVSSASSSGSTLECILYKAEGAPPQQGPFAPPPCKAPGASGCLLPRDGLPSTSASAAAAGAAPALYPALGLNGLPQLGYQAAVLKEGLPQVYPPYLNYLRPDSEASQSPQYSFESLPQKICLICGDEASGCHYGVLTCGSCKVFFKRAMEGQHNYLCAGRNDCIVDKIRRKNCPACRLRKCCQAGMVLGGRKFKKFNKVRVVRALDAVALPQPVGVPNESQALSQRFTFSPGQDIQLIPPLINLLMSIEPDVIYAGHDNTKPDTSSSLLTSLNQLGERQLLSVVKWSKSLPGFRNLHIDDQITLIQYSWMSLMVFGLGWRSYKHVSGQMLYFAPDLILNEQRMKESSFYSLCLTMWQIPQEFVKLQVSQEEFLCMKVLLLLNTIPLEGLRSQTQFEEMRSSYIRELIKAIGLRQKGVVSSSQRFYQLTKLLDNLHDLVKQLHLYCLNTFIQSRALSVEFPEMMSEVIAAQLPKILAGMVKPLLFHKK

For assay [9] the target is unchanged. Put plainly: qHTS assay to identify small molecule antagonists of the progesterone receptor (PR) signaling pathway (AID 1346795; active = well fitted inhibition curve with a large enough effect in the signal ratio in the repeat runs, not every such curve was filed as active; the % refers to the signal ratio). In a few lines:
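Screening used a GripTite HEK293T line with PR-responsive UAS-beta-lactamase. Cells were challenged with compound in the presence of 1 nM R5020 final for 16 hr at 37C; B/G FRET substrate, 2 hr room temperature, fluorescence.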

A short description of assay [10]: qHTS assay to identify small molecule antagonists of the progesterone receptor (PR) signaling pathway - cell viability counter screen (AID 1346798). Also: nearly all actives have a fitted effect of over 50% in size. Also: potency is read from the fitted curve at half-maximal effect. An outline of the steps: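 Measures cytotoxicity in parallel with the PR antagonist reporter read: HEK293T PR-UAS-bla cells get compound and R5020 for 16 hr, and remaining viable cells are quantified by CellTiter-Glo luminescence.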

Assay [11] is described as follows: qHTS assay to identify small molecule agonists of the progesterone receptor (PR) signaling pathway - cell viability counter screen (AID 1346799; calls by dose curve; also: nearly all actives have a fitted effect of over 45% in size; also: potency is read from the fitted curve at half-maximal effect). In a few lines:
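Using the same plates as the PR reporter screen, HEK293T PR-UAS-bla cells received compounds for 16 hr at 37C and were then lysed with CellTiter-Glo; luminescence was read 30 min later at room temperature.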

The nature of assay [12]: qHTS assay to identify small molecule agonists of the TGF-beta/Smad signaling pathway - cell viability counter screen (AID 1346829). Also: nearly all actives have a fitted effect of over 45% in size. Also: potency is read from the fitted curve at half-maximal effect. An outline of the steps: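 CellTiter-Glo luminescence readout; SBE-bla HEK 293T cells, overnight plating, compound 5 hr at 37 C/5% CO2, then bla substrate 2 hr RT, then CellTiter-Glo 30 min RT.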
Assay [13] can be described thus: qHTS assay to identify small molecule agonists of the TGF-beta/Smad signaling pathway (AID 1346859; active = well fitted activation curve with a large enough effect in the signal ratio in the repeat runs, not every such curve was filed as active; the % refers to the signal ratio; also: series mostly up to about 77 µM). An outline of the steps:
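Beta-lactamase reporter activity downstream of Smad binding elements was measured in stably transfected HEK 293T cells; compounds were incubated for 5 hr, substrate for 2 hr at room temperature.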

Assay [14] deals with Thyrotropin-releasing hormone receptor (Homo sapiens) (UniProt P34981). Put plainly: qHTS assay to identify small molecule antagonists of the thyrotropin-releasing hormone receptor (TRHR) signaling pathway (AID 1346877; active = well fitted inhibition curve with a large enough effect in the repeat runs, not every such curve was filed as active; also: series mostly up to about 51 µM). In a few lines:
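Human TRHR in HEK293 cells; inhibition of the intracellular calcium rise triggered by 1 nM TRH was followed by fluorescence over 3 min. Compounds were run at 15 concentrations, three replicates each.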

Assay [15] shares this target. The assay is described as follows: qHTS assay to identify small molecule agonists of the thyrotropin-releasing hormone receptor (TRHR) signaling pathway (AID 1346891; calls by dose curve;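 also: HEK293 cells expressing TRHR with calcium dye readout; series mostly up to about 58 µM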). An outline of the steps:
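Overnight-plated (18 h, 37 °C, 5% CO2) TRHR-Hek293 cells; 2 h calcium dye at 37 °C; compound in DMSO; 3-min kinetic fluorescence read.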

For assay [16], the target named is Androgen receptor (Homo sapiens) (UniProt P10275). The assay is described as follows: qHTS assay to identify small molecule agonists of the androgen receptor (AR) signaling pathway in the presence of an antagonist (AID 1259381; calls by dose curve; also: nearly all actives have a fitted effect of over 15% in size). An outline of the steps:
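AR antagonist background: nilutamide 3.0uM final. Cell line: MDA-kb2, MMTV-driven luciferase, responsive to both AR and GR. Exposure 16hr, 37C, no CO2; ONE-Glo luminescence.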

Assay [17] can be described thus: qHTS assay to identify small molecule antagonists of the TGF-beta/Smad signaling pathway - cell viability counter screen (AID 1346824). Also: nearly all actives have a fitted effect of over 50% in size. In a few lines:
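Cytotoxicity counter-screen run in the same wells as the beta-lactamase Smad reporter read: CellTiter-Glo luminescence after 30 min at room temperature. HEK 293T SBE-bla cells had 5 hr compound exposure at 37 C with TGF-beta1 (0.25 ng/mL stock).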

Assay [18] is described as follows: qHTS assay to identify small molecule agonists or antagonists of the thyroid stimulating hormone receptor (TSHR) signaling pathway - wild type cell line counter screen (AID 1259384; calls by dose curve). In a few lines:
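Counter screen in untransfected Hek293: compounds (15-point titration, triplicate) plus phosphodiesterase inhibitor Ro20-1724 added after 18 h plating; 30 min RT. Intracellular cAMP via competitive d2/cryptate immunoassay, 1 h incubation.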

Sequence of Androgen receptor (Homo sapiens) (P10275 whole entry, looked up): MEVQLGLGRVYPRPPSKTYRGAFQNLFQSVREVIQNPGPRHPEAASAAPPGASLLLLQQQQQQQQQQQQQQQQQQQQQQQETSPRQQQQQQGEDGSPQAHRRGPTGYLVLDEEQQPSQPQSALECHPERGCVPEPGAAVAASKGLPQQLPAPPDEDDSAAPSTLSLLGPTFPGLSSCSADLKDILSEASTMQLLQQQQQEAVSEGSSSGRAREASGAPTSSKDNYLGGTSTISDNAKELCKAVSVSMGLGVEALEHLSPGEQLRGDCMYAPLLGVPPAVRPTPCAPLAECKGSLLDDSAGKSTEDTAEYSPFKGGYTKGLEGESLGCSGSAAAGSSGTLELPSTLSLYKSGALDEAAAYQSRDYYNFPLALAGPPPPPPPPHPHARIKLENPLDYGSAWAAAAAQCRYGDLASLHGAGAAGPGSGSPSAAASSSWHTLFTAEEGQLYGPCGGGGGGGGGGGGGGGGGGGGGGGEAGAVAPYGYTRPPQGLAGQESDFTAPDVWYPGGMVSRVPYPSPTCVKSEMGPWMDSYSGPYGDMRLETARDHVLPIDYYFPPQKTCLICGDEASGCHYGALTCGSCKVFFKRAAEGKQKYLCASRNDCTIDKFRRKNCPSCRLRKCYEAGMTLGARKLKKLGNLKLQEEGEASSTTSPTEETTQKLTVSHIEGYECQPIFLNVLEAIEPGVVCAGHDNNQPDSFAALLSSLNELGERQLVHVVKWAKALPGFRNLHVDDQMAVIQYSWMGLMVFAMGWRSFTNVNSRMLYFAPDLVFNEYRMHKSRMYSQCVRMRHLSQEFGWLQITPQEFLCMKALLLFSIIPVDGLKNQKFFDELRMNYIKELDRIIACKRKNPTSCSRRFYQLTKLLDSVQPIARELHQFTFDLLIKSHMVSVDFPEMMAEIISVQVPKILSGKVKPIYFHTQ
Sequence of Estrogen receptor (Homo sapiens) (P03372 whole entry, looked up): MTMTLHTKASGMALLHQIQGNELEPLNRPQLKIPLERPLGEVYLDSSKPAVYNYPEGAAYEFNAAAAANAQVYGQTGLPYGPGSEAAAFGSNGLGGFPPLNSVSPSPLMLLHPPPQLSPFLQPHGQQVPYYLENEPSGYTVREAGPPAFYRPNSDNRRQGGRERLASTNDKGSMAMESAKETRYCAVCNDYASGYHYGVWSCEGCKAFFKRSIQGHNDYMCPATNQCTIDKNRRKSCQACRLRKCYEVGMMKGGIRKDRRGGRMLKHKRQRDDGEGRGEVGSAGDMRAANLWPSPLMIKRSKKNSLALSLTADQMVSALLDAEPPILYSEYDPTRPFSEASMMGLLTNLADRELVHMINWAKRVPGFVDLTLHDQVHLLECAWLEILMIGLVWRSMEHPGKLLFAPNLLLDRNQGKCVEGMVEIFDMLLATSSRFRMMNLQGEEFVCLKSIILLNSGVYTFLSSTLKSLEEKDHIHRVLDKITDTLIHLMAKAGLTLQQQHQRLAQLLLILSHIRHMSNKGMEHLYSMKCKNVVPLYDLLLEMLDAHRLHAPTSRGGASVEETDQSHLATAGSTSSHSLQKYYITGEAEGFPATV
Sequence of Thyrotropin-releasing hormone receptor (Homo sapiens) (P34981 whole entry, looked up): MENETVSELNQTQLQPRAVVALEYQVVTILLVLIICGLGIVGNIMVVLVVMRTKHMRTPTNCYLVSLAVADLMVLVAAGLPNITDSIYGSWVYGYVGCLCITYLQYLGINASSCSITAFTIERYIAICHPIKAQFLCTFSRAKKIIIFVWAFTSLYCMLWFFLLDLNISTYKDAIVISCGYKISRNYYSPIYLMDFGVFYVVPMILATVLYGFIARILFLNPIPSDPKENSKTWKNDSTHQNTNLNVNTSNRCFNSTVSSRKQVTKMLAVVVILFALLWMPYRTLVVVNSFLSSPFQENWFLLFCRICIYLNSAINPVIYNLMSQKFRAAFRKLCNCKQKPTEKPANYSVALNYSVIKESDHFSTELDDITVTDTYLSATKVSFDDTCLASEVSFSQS

Regarding `C=CC(=O)OCC`, the Potency result in [1], in [2], in assay [3], in assay [4], in [5] and in assay [6] was “inactive” throughout. The Potency entry in assay [7], in assay [8], in assay [9], in [10], in [11] and in assay [12] was “inactive” in each case. Besides, in assay [14], the Potency result was “inactive”. The result in assay [13] and in [15] was inactive.
Consider `Nc1ccccc1C(=O)OCC(O)CO` (stereo unspecified), for which the Potency entry in assay [1], in assay [2], in assay [3], in assay [16], in assay [4] and in assay [5] was “inactive” each time. Besides, the Potency result in assay [6], in assay [7], in assay [8], in assay [10], in assay [11] and in assay [17] was “inactive” each time. In addition, the Potency entry in assay [12] and in assay [14] was “inactive” throughout. The compound was called inactive in assay [13] and in assay [15].
In the case of `CN(C)C(=O)Nc1cccc(OC(=O)NC(C)(C)C)c1`, the Potency entry in [1], in [2], in assay [3], in assay [4], in assay [5] and in [6] was “inactive” in each case. In addition, the Potency entry in assay [7], in assay [8], in [9], in assay [10], in assay [11] and in assay [17] was “inactive” in each case. The Potency result in [12] and in assay [14] was “inactive” throughout. Further, the call in assay [18], in assay [13] and in assay [15] was inactive.
On to `C#CC(O)(C=CCl)CC` (stereo unspecified), for which the Potency result in [1], in assay [2], in assay [3], in [16], in [4] and in assay [5] was “inactive” in each case. The Potency entry in assay [6], in [7], in assay [8], in assay [9], in assay [10] and in assay [11] was “inactive” in each case. Also, the Potency entry in assay [17] and in assay [12] was “inactive” throughout. Also, the compound was classed as inactive in assay [13].
As for `O=C(Cc1ccccc1)c1ccccc1`, the Potency result in assay [1], in [2], in [3], in assay [4], in [5] and in [6] was “inactive” in each case. Besides, the Potency entry in assay [7], in assay [9], in [10], in [11], in [12] and in assay [14] was “inactive” throughout. For the same compound, the compound was called inactive in assay [13] and in assay [15].
On to `CC(C)(C)CC(C)(C)c1ccc(O)cc1`, for which the Potency in assay [1] was 15.4 µM (active); in [3] it was 30.6 µM (active) and 33.5 µM (active); in [4], 57.7 µM (active) and 33.5 µM (active); in assay [10] it was 54.5 µM (active); in assay [11], 48.6 µM (active); in assay [12], 43.6 µM (active) and inactive. Also, the Potency result in assay [2], in [16], in assay [6], in assay [8] and in [14] was “inactive” throughout. Besides, the compound was classed as inactive in [18], in [13] and in assay [15].
